CYP2C9 act: CYP2C9 (human) activation; P11712; hit rate 1.4% among 96,000; activation factor at 5 µM; recombinant CYP2C9, luciferin-H conversion, luminescence; active compounds read high; factor 1 = untreated enzyme, 0 = blocked;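 active = activation factor of 2 or more for CYP2C9 at a 5 µM dose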;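 also: 0 = sulfaphenazole-blocked wells and 1 = vehicle-only wells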
sEH activator: soluble epoxide hydrolase (human) activation; P34913; activation, % at 2 µM; hit rate 0.04% among 91,000; purified human sEH enzymatic activity, activator screen; in the data active = activation above about 37%
Target sequence (P34913 whole entry, looked up): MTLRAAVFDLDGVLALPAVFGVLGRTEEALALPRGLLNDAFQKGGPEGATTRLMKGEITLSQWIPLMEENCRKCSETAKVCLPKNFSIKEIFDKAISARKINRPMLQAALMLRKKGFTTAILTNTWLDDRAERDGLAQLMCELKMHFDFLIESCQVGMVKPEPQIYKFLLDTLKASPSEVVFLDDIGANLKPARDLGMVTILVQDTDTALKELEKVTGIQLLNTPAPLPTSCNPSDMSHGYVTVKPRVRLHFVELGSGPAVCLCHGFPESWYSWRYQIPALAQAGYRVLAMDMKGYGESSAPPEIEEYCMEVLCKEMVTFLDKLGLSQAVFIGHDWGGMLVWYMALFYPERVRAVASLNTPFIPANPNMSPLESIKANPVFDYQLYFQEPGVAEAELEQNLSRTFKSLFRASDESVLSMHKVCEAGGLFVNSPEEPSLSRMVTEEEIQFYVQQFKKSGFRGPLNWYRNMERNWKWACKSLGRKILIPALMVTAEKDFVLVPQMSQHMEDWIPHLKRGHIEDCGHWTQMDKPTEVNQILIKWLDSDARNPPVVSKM
CYP2C19 inhib: blocks human cytochrome P450 2C19; hit rate 21% among 96,000; inhibition, % at 5 µM; P33261; CYP2C19 Supersomes, luciferin-H EGE luminescence, 30 min;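 active = CYP2C19 inhibition above a set limit at 5 µM in the primary screen, cut at about 50% in these data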;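 also: plate controls were negative control wells for no effect and 2.5 mM tranylcypromine positive control for full effect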
CYP2C19 activ: increases human CYP2C19 enzyme activity; P33261; recombinant CYP2C19, luciferin-H EGE luminescence; active compounds read high; 0 = fully inhibited enzyme, 1 = untreated enzyme; activation factor at 5 µM; 96,000 tested, under 10 active; AID 1025;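 active = activation factor of at least 2 at 5 µM in the primary screen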;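 also: 0 = wells with 2.5 mM tranylcypromine and 1 = vehicle-only wells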
CYP2C9 inh: human CYP2C9 inhibition; CYP2C9 Supersomes, luciferin-H conversion, luminescence; inhibition, % at 5 µM; hit rate 20% among 96,000; AID 777;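 active = blocking of liver enzyme CYP2C9 beyond about 50% at 5 µM, limit read from the data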
sEH inh: soluble epoxide hydrolase (human) inhibition. recombinant human sEH enzymatic activity assay. P34913. hit rate 0.34% among 91,000. inhibition, % at 2 µM; in the data active = inhibition above about 80%
Numbers without * were called inactive; x = no result given. A selection: hits, their analogues and other compounds. The true share with any hit is near 27%.

SMILES	CYP2C9 act	sEH activator	CYP2C19 inhib	CYP2C19 activ	CYP2C9 inh	sEH inh
COc1ccccc1Cn1c(=O)c2ccccc2n2c(SCc3csc(C)n3)nnc12	0.6	x	57*	0.4	44	x
CCn1c(SCC(=O)N(Cc2ccccc2)C2CCS(=O)(=O)C2)nc2ccccc2c1=O (stereo unspecified)	0	-15	81*	0.2	95*	13
COc1ccc(NC(=O)NC(C(F)(F)F)C(F)(F)F)cc1	1.1	x	3	1	-10	x
CCCCSC1=C(C#N)C(c2ccccc2C)CC(=O)N1 (stereo unspecified)	0.7	-2	42	0.6	29	4
Cc1ccc(NC(=O)c2ccc(Cl)c(N3C(=O)C=CC3=O)c2)cc1	0.4	-69	-2	1	62*	71
Fc1ccccc1C(c1nnnn1Cc1ccc2c(c1)OCO2)N1CCN(Cc2ccco2)CC1 (stereo unspecified)	1.2	7	23	0.8	-20	-4
O=C(NCC(c1cccnc1)N1CCN(c2ccccc2F)CC1)C1CCCCC1 (stereo unspecified)	0.5	-6	79*	0.2	49	5
CC1(C)CC(=O)C2=C(C1)OC(N)=C(C#N)C2C1C=CCCC1 (stereo unspecified)	0.4	12	30	0.7	60*	-11
CCOC(=O)C1CCN(c2c(NCc3ccc(C(=O)NC(C)CC)cc3)c(=O)c2=O)CC1 (stereo unspecified)	0.4	9	12	0.9	59*	-8
CCOC(=O)Cn1c(=O)oc2cc(S(=O)(=O)NCCc3ccc(C)cc3)ccc21	0.3	-6	50*	0.5	70*	5
S=C(Nc1ccc2snnc2c1)N1CCN(c2ccccn2)CC1	0.8	-8	26	0.7	18	8
O=C(CSc1ncnc2c1oc1ccccc12)Nc1cccc(Cl)c1	0.4	-34	32	0.7	60*	34
COc1ccccc1-c1cn(S(=O)(=O)c2ccc(C)cc2)nc1N	0.4	10	16	0.8	56*	-4
CCCCn1c(-c2csc3ccccc23)n[nH]c1=S	0.1	-2	97*	0	89*	1
O=C(c1ccco1)n1c(=S)nc2ccccn21	0.7	-3	72*	0.3	28	1
Cc1ccc(NC(=O)CSc2nnc(-c3ccc(S(=O)(=O)N4CCCC4)cc3)o2)cc1C	0.5	-28	25	0.8	54*	28
FC(F)(F)c1cccc(CN2CCCCCC2)c1	1	x	32	0.7	2	x
COCCn1nnnc1CN1CCC(Cc2ccccc2)CC1	x	-3	x	x	x	7
COc1ccc(C2CC(=O)c3c(ccc4ccccc34)N2)cc1OC (stereo unspecified)	0.7	-10	14	0.9	32	12
CCC(CC)NCc1ccc(OC)cc1OC	1.1	-10	-15	1.2	-12	12
O=C(O)c1cccc(NC(=O)C2CCCO2)c1 (stereo unspecified)	1	2	-7	1.1	-1	-6
O=C(C1CCN(c2nnc(-n3cccc3)s2)CC1)N1CCN(c2cccc(C(F)(F)F)c2)CC1	0.5	-12	52*	0.5	55*	11
COc1ccccc1NC(=O)CSc1nnc(CNC(=O)c2ccco2)o1	1.1	-4	-11	1.1	-12	2
CCOc1ccc(Nc2cc(=O)oc3ccccc23)cc1	1.9	1	11	0.9	-89	-2
O=C1CC(c2ccncc2)c2cc3c(cc2N1)OCO3 (stereo unspecified)	0.3	3	48	0.5	68*	-5
SMILES	CYP2C9 act	sEH activator	CYP2C19 inhib	CYP2C19 activ	CYP2C9 inh	sEH inh
O=C(COC(=O)C1CC(=O)N(Cc2ccco2)C1)c1ccc(OC(=O)c2ccco2)cc1 (stereo unspecified)	x	6	x	x	x	-8
CCNC(=O)C1CC(=O)N(c2ccc(Br)cc2)C1 (stereo unspecified)	0.9	2	70*	0.3	7	-4
Cc1cc(C(=O)COC(=O)CCC(=O)c2ccc3c(c2)OCCO3)c(C)n1Cc1ccco1	0.3	5	67*	0.3	68*	-1
O=C(Cc1c[nH]c2ccccc12)Nc1nccs1	0.8	-3	55*	0.5	21	3
COc1cccc(-n2ccnc2SCC(=O)Nc2ccccc2)c1	0.5	6	80*	0.2	47	-4
COC(=O)c1ccc(COc2cccc(OC)c2)o1	0.9	9	47	0.5	11	-10
COc1ccc(OC)c(NC(=O)C2CCN(S(=O)(=O)c3cccs3)CC2)c1	1.1	-7	-10	1.1	-7	8
C=CCn1cc(C(=O)NCCCOCC)c(=O)c2cc(S(=O)(=O)N(CC)CC)ccc21	0.4	1	24	0.8	56*	1
COc1cccc(N(CC(=O)NCc2cccnc2)S(C)(=O)=O)c1	0.9	-26	44	0.6	11	25
O=C(C1CCCO1)N1CCN(Cc2c(O)ccc3ccccc23)CC1 (stereo unspecified)	1	-7	39	0.6	1	9
Cc1cc(NC(=O)COC(=O)COc2ccc3c(c2)CCC3)no1	1	x	6	0.9	-5	x
Oc1ccc(C=Nc2ccc(N3CCOCC3)cc2)c(O)c1	0.9	x	-4	1	8	x
c1ccc(Oc2cccc(OCCCCSc3ncccn3)c2)cc1	0.5	-2	38	0.6	51*	4
COc1cc(OC)cc(C(=O)N2CCCc3ccccc32)c1	0.8	x	76*	0.2	24	x
CC(C)CNC(=S)NNC(=O)c1ccc(OC(F)F)cc1	0.9	-8	26	0.7	9	8
Brc1cccc(C2CC(c3ccccc3)n3nnnc3N2)c1 (stereo unspecified)	0.2	6	78*	0.2	80*	-4
Cc1ccc(Sc2oc(/C=N/n3cnnc3)cc2Br)cc1	0.8	-14	100*	0	16	14
COC(=O)c1cc(CSc2nc3ccccc3[nH]2)oc1C	0.1	-10	98*	0	87*	10
CCCOc1ccc(N2CC(C(=O)Nc3ncccc3C)CC2=O)cc1 (stereo unspecified)	0.3	6	4	1	69*	-6
C=C1CC2C=C(NC(C)=O)CC(C1)C2 (stereo unspecified)	1	1	20	0.8	4	-4
c1csc(Cn2c(-c3cccs3)nc3ccccc32)c1	0.1	-8	87*	0.1	94*	10
Cc1ccc2c(c1)N(Cc1ccc3c(c1)OCO3)C(=O)C(C)O2 (stereo unspecified)	0.7	-6	61*	0.4	33	8
COC(=O)CC1SCCNC1=O (stereo unspecified)	1.2	4	-18	1.2	-18	0
CCOC(=O)CNC(=O)Nc1nnc(-c2ccc(OCC)cc2)o1	1.2	x	-4	1	-17	x
Cn1cc(CC(=O)N2CCN(c3ccc(Cl)cc3)CC2)c2ccccc21	2.1*	-6	71*	0.3	-105	8
